The values that follow come from paper PMC11062922 (Nature Chemical Biology, 2023).

Common to all, as to parameters: species or system human, MV4-11 + K-562 + COLO205 + SK-N-BE2 + OVCAR-8
For assay [1], the system named is ACVR1B. The note with it: read-out: apparent Kd, n = 1.
The test system of assay [2] is BRAF. The note with it: read-out: apparent Kd; compound concentrations: 100 nM and 1000 nM (sheet 'Samples'), CATDS: 0.43506507859715299; n = 1.
In assay [3] the test system is CDC42BPG. Particulars: read-out: apparent Kd; compound concentrations: 100 nM and 1000 nM (sheet 'Samples'), CATDS: 0.27820560825635698; n = 1.
Assay [4] concerns CDC42. Particulars: read-out: apparent Kd; compound concentrations:100 nM and 1000 nM (sheet 'Samples'); n = 1.
Assay [5] concerns TGFBR1. Particulars: read-out: apparent Kd, n = 1.
The subject of assay [6] is ACVR2B. The note with it: read-out: apparent Kd, compound concentrations: 100 nM and 1000 nM (sheet 'Samples'), n = 1.
Assay [7] deals with CSNK1A1. Particulars: read-out: apparent Kd; compound concentrations: 100 nM and 1000 nM (sheet 'Samples'), CATDS: 7.5324168753573395E-2; n = 1.
Assay [8] relates to OPA1. Particulars: read-out: apparent Kd; compound concentrations: 100 nM and 1000 nM (sheet 'Samples'), CATDS: 7.7038231613769201E-2; n = 1.
Assay [9] relates to PRKD2. The note with it: read-out: apparent Kd; compound concentrations: 100 nM and 1000 nM (sheet 'Samples'), CATDS: 0.11729729568005599; n = 1.
The test system of assay [10] is PRKD3. The note with it: read-out: apparent Kd; compound concentrations: 100 nM and 1000 nM (sheet 'Samples'), CATDS: 0.118060499220425; n = 1.
The subject of assay [11] is RIPK2. Particulars: read-out: apparent Kd, compound concentrations: 100 nM and 1000 nM (sheet 'Samples'), n = 1.
Assay [12] deals with TGFBR2. Particulars: read-out: apparent Kd; compound concentrations: 100 nM and 1000 nM (sheet 'Samples'), CATDS: 8.4852154522950404E-2; n = 1.
The subject of assay [13] is ACVR1. The note with it: read-out: apparent Kd; compound concentrations:100 nM and 1000 nM (sheet 'Samples'); n = 1.
In assay [14] the test system is BCR. The note with it: read-out: apparent Kd, n = 1.
In assay [15] the test system is BMPR1A. Particulars: read-out: apparent Kd; compound concentrations:100 nM and 1000 nM (sheet 'Samples'); n = 1.
The test system of assay [16] is CSNK2A1;CSNK2A3. The note with it: read-out: apparent Kd; compound concentrations:100 nM and 1000 nM (sheet 'Samples'); n = 1.
Assay [17] has as its system CSNK2A2. The note with it: read-out: apparent Kd; compound concentrations:100 nM and 1000 nM (sheet 'Samples'); n = 1.
In assay [18] the test system is GSK3A. The note with it: read-out: apparent Kd; compound concentrations:100 nM and 1000 nM (sheet 'Samples'); n = 1.
Assay [19] deals with GSK3B. Particulars: read-out: apparent Kd; compound concentrations:100 nM and 1000 nM (sheet 'Samples'); n = 1.
In assay [20] the test system is JAK2. Particulars: read-out: apparent Kd; compound concentrations:100 nM and 1000 nM (sheet 'Samples'); n = 1.
Assay [21] concerns ADCK3. The note with it: read-out: apparent Kd; compound concentrations: 100 nM and 1000 nM (sheet 'Samples'), CATDS: 4.7719442951788302E-2; n = 1.
The test system of assay [22] is CSNK1G1. Particulars: read-out: apparent Kd; compound concentrations: 100 nM and 1000 nM (sheet 'Samples'), CATDS: 3.1181891791675201E-2; n = 1.
Assay [23] has as its system DCTPP1. Particulars: read-out: apparent Kd; compound concentrations: 100 nM and 1000 nM (sheet 'Samples'), CATDS: 3.3773682420650999E-2; n = 1.
The test system of assay [24] is DDR1. Particulars: read-out: apparent Kd; compound concentrations: 100 nM and 1000 nM (sheet 'Samples'), CATDS: 4.4560789756538197E-2; n = 1.
Assay [25] deals with FLT4. The note with it: read-out: apparent Kd; compound concentrations: 100 nM and 1000 nM (sheet 'Samples'), CATDS: 0.117719858007404; n = 1.
For assay [26], the system named is GAK. Particulars: read-out: apparent Kd; compound concentrations: 100 nM and 1000 nM (sheet 'Samples'), CATDS: 0.134261211287381; n = 1.
For assay [27], the system named is MAPK14. The note with it: read-out: apparent Kd; compound concentrations: 100 nM and 1000 nM (sheet 'Samples'), CATDS: 3.4656065329692502E-2; n = 1.
For assay [28], the system named is MAPKAPK2. The note with it: read-out: apparent Kd; compound concentrations: 100 nM and 1000 nM (sheet 'Samples'), CATDS: 3.6359622105698597E-2; n = 1.
Assay [29] concerns PDGFRB. The note with it: read-out: apparent Kd; compound concentrations: 100 nM and 1000 nM (sheet 'Samples'), CATDS: 3.2777041424413303E-2; n = 1.
The subject of assay [30] is PIK3CD. The note with it: read-out: apparent Kd; compound concentrations: 100 nM and 1000 nM (sheet 'Samples'), CATDS: 7.8466162037350698E-2; n = 1.
Assay [31] deals with PIM2. Particulars: read-out: apparent Kd; compound concentrations: 100 nM and 1000 nM (sheet 'Samples'), CATDS: 3.2827495568097498E-2; n = 1.
The subject of assay [32] is PRKAG1. Particulars: read-out: apparent Kd; compound concentrations: 100 nM and 1000 nM (sheet 'Samples'), CATDS: 0.117727250561146; n = 1.
The subject of assay [33] is RET. Particulars: read-out: apparent Kd; compound concentrations: 100 nM and 1000 nM (sheet 'Samples'), CATDS: 0.121628255608471; n = 1.
The test system of assay [34] is RIPK3. The note with it: read-out: apparent Kd; compound concentrations: 100 nM and 1000 nM (sheet 'Samples'), CATDS: 3.5551158882109302E-2; n = 1.
Assay [35] concerns SLK. Particulars: read-out: apparent Kd; compound concentrations: 100 nM and 1000 nM (sheet 'Samples'), CATDS: 3.3864807637991101E-2; n = 1.
The test system of assay [36] is STK10. The note with it: read-out: apparent Kd; compound concentrations: 100 nM and 1000 nM (sheet 'Samples'), CATDS: 3.2932221087981599E-2; n = 1.
Setting [37] is: compound concentrations:100 nM and 1000 nM (sheet 'Samples').

Where two headings read alike, the source gives them in different places.

For the compound `CN(C)CCOc1ccc(-c2cc(-c3ccc4c(c3)CCC4=NO)c(-c3ccncc3)o2)cc1.Cl` [SB-682330-A], the potency estimated from few doses is 1.13 µM in [1] (compound concentrations: 100 nM and 1000 nM (sheet 'Samples'), CATDS: 0.32185082744978499); 0.644 µM in [2]; 1.6 µM in assay [3].

`Cl.NC(=O)c1ccc(-c2nc(-c3ccccn3)c(-c3ccc4c(c3)OCO4)[nH]2)cc1` [SB-431542-A]: the potency estimated from few doses is 1.14 µM in assay [1] (setting [37]), 0.731 µM in assay [4] and 0.946 µM in assay [5] (setting [37]).

Consider `Cc1ccnc2ccc(-c3sc(N)nc3-c3ccccn3)nc12` [GW777257X], for which the potency estimated from few doses in assay [1] (compound concentrations: 100 nM and 1000 nM (sheet 'Samples'), CATDS: 0.44095653710551203) is 0.00566 µM; in assay [6] (CATDS: 9.05518688532823E-2), 0.854 µM; in assay [7], 1.73 µM; in [8] it was 1.57 µM; in assay [9], 0.384 µM; in [10], 0.377 µM. Besides, the potency estimated from few doses in assay [11] (CATDS: 9.3212886773084105E-2) is 0.776 µM; in [5] (compound concentrations: 100 nM and 1000 nM (sheet 'Samples'), CATDS: 0.51991943788690098) it was 0.00412 µM; in assay [12], 1.07 µM.

On to `COc1cccc(-n2ncc3c(N/N=C/c4ccncc4)ncnc32)c1` [GW784752X], for which the potency estimated from few doses in assay [1] (setting [37]) is 0.725 µM; in assay [13], 0.119 µM; in assay [14] (setting [37]), 0.641 µM; in assay [15], 1.13 µM; in assay [16] it was 0.882 µM; in assay [17] it was 0.252 µM. Also, the potency estimated from few doses was 0.0472 µM in assay [18], 0.0756 µM in assay [19], 0.603 µM in [20] and 1.52 µM in [5] (setting [37]).

As for `Cl.c1ccc(-c2ccc3c(Nc4ccc5[nH]ccc5c4)ccnc3c2)nc1` [GW440138A], the potency estimated from few doses in assay [1] (compound concentrations: 100 nM and 1000 nM (sheet 'Samples'), CATDS: 4.6786491220556801E-2) is 0.481 µM; in assay [6] (CATDS: 8.2353092384730597E-2), 0.119 µM; in [21], 0.453 µM; in assay [14] (compound concentrations: 100 nM and 1000 nM (sheet 'Samples'), CATDS: 9.2768545935790703E-2), 0.0942 µM; in assay [22], 2.21 µM; in assay [23] it was 1.52 µM. The potency estimated from few doses was 0.558 µM in assay [24]; 0.0621 µM in [25]; 0.0504 µM in assay [26]; 1.36 µM in assay [27]; 1.13 µM in assay [28]; 1.74 µM in assay [29]. Besides, the potency estimated from few doses was 0.131 µM in [30]; 1.73 µM in assay [31]; 0.0621 µM in assay [32]; 0.0589 µM in assay [33]; 0.096 µM in [11] (CATDS: 9.1819090008616905E-2); 1.23 µM in [34]. Moreover, the potency estimated from few doses was 1.5 µM in assay [35]; 1.7 µM in assay [36]; 1.61 µM in assay [5] (compound concentrations: 100 nM and 1000 nM (sheet 'Samples'), CATDS: 3.3353996137348303E-2).
